Screening data from PubChem.
Compounds with a hit are over-represented: about 8% of the library has one in this group of screens.
HT1080-NT tox – kills 2HG-producing HT-1080-NT fibrosarcoma cells; HT-1080-NT fibrosarcoma viability, CellTiter-Glo ATP luminescence, 48 h; Potency, µM (series often up to 46.1 µM), inactives show at the top dose activity, negative = less viability, hits mostly cytotoxic; hit rate 1.6% among 360,000; AID 686970;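 also: NT is the 2HG producing partner of a matched IDH1 knockdown line; 0% = DMSO-treated cells and -100% = media-only wells without cells; nearly all actives have a fitted effect of over 55% in size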
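HT-1080-NT; 750 cells/well; 5% FBS RPMI; 48 h compound, 37 degrees C; CellTiter-Glo luminescence; curve fitting and curve-class assignment.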
MCF10A rereplic – DNA re-replication induction in MCF 10a cells. Potency, µM (titrated, usually from 46.1 µM), for the others: at the top dose activity, positive = re-replication, hits mostly activators. MCF 10A DNA re-replication, Hoechst nuclear intensity, 48 h. hit rate 2.9% among 350,000; also: % of control where 0% means no effect; nearly all actives have a fitted effect of over 50% in size
HT1080 IDH1KD tx – toxicity to HT-1080 IDH1 knockdown cells (counter line). hit rate 2% among 360,000. HT-1080 IDH1 knockdown viability, ATP luminescence, 48 h. AID 686971. Potency, µM (doses to about 46.1 µM), inactives show at the highest dose activity, negative = toxicity, usual class: cytotoxic;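 also: 0% = DMSO wells and -100% = cell-free medium wells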
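Luminescent ATP read-out (CellTiter-Glo, 10 min at room temperature) after 48 h compound exposure at 37 °C gave viability of IDH1-knockdown HT-1080 cells. Activity was normalised to DMSO and cell-free wells, then fitted as concentration-response curves.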
KB-3-1 cytotox – kills parental KB-3-1 adenocarcinoma cells; KB-3-1 viability, CellTiter-Glo ATP luminescence, 72 h; Potency, µM (highest dose often 46.1 µM), actives largely listed as cytotoxic; hit rate 1.4% among 400,000; AID 1347075; also: % is scaled to controls: 0 for no effect and ±100 for the full control effect; nearly all actives have a fitted effect of over 60% in size
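Using CellTiter-Glo luminescence, growth of non-resistant KB-3-1 adenocarcinoma cells is assessed 72 h after pin-tool compound addition at 37 °C. Normalized responses across the concentration series yield fitted curves.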
SW480 rerep – inducers of DNA re-replication in SW480 colon cancer cells; hit rate 1.8% among 340,000; Potency, µM (top dose mostly 46.1 µM), without a hit: top-dose re-replication activation, most hits filed as activators; SW480 DNA re-replication, Hoechst DNA content imaging, 48 h; AID 624297; also: % of control where 0% means no effect; nearly all actives have a fitted effect of over 55% in size
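250 cells/well; 23 nL cpd via pin tool; 48 hr, 37 C, 5% CO2; Hoechst 40 min; imager read of total nuclear intensity, ex 405/em 500-530 nm.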
KB-V1 cytotox – kills drug-selected multidrug resistant KB-V1 cells; KB-V1 MDR cells viability, CellTiter-Glo, 72 h; Potency, µM (series often up to 46.1 µM), hits mostly cytotoxic; hit rate 3.4% among 400,000; also: % is scaled to controls: 0 for no effect and ±100 for the full control effect; nearly all actives have a fitted effect of over 60% in size
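Following 72 h at 37 degrees C with compound, KB-V1 cell viability was read by CellTiter-Glo luminescence, medium being phenol-red-free DMEM plus 10% FBS; concentration-response parameters came from normalized, curve-fitted qHTS data.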
Starred values were filed as active, the others as inactive; i = inactive; u = inconclusive; x = no result given; [ ] = dose if it differs, or a comment. Calls follow the shape of the dose curve; as a rule, active = well fitted curve in the direction sought with a large enough effect; inconclusive = small, poorly fitted or top-dose-only effect, or another doubt; inactive = no such curve, though single readings can be large; an effect the other way counts as inactive or inconclusive. Potency is read from the fitted curve at half-maximal effect.

SMILES	HT1080-NT tox	MCF10A rereplic	HT1080 IDH1KD tx	KB-3-1 cytotox	SW480 rerep	KB-V1 cytotox
CCn1c(CNC(=O)c2ccc(OC)cc2)nnc1SCC(=O)Nc1cccc(C)c1	x	x	x	i	x	u
Cc1cccc(-n2cnc3cc(C(=O)NCC4CCCO4)ccc32)c1 (stereo not given)	u	x	u	18µM*	x	u
CC(/C=C/c1ccco1)=N\NC(=O)c1cccc(Cl)c1	-22%	1%	u	i	u	u
Cc1cc2nc(-c3ccco3)c(Cc3cccc(Cl)c3)n2c(C)c1Br	29µM*	x	21µM*	i	x	i
Cc1ccc(Sc2c(C=O)c3ccccc3n2C)cc1	u	u	u	23µM*	15µM*	u
COC(=O)c1ccc(C2C(C#N)=C(N)Oc3cc(N)ccc32)cc1 (stereo not given)	-18%	-3%	-10%	i	-3%	i
O=C(NCCc1ccco1)C(=O)NCC1CCCN1S(=O)(=O)c1ccccc1 (stereo not given)	u	u	u	u	16µM*	u
N#Cc1c(Cl)cccc1N1CCCC1	-1%	-1%	6%	i	3%	i
N#Cc1c(N2CCSCC2)nsc1-c1ccccc1Cl	-25%	u	u	3.7µM*	u	4.6µM*
Cc1ccc(-c2cc(C(=O)Nc3nccs3)c3ccccc3n2)c(C)c1	-3%	u	4%	i	5%	13µM*
Oc1ccc(Br)cc1-c1cc(-c2ccccc2)n[nH]1	29µM*	u	21µM*	i	u	i
CCOc1ccc(-c2cc(-c3nc(-c4cc(OC)c(OC)c(OC)c4)no3)[nH]n2)cc1Cl	x	x	x	i	x	i
COc1ccc(C2CC(c3ccccc3)=NN2C(=O)c2ccc(F)cc2)cc1 (stereo not given)	-16%	15%	-26%	i	6%	i
O=C(CN1C(=O)c2ccccc2S1(=O)=O)NC1CCCCCC1	u	8%	0%	i	1%	u
CNC(=O)C(=O)Nc1ccc2c(c1)N(S(=O)(=O)c1cccs1)CCC2	-1%	1%	7%	i	-2%	i
Cc1cn(Cc2ccccc2)c(=O)[nH]c1=O	-11%	u	-10%	i	u	i
CC(C)(C)c1ccc(C(=O)N2CCC2(C)C(=O)Nc2cccc3ccccc23)cc1 (stereo not given)	u	x	u	i	x	i
CCNC(=O)N1c2ccc(OCC)cc2C(C)=CC1(C)C	23%	14µM*	16%	i	19%	i
O=C(c1cccs1)N1CCN(c2ccc(F)cc2)CC1	17%	0%	8%	i	-5%	i
COc1cc(/C=C2\SC(=Nc3ccccc3)N(Cc3ccco3)C2=O)ccc1OC(C)C(=O)O (stereo not given)	-12%	u	1%	u	0%	i
COc1cccc(NC(=O)N2CCN(c3nnnn3-c3ccccc3)CC2)c1	2%	5%	2%	i	2%	i
N#CC(C#N)=c1ccc2c(c1)N1C3=C(CCCC3)CC3CCCCC31N=2 (stereo not given)	0%	28%	-1%	u	-2%	u
Cc1cc(=O)[nH]c2ccc(Cc3ccccc3)cc12	-25%	u	-17%	u	-4%	9.2µM*
FC(F)(F)c1nc(-c2cccs2)ncc1-c1nnnn1-c1ccc(Cl)cc1	u	6.5µM*	u	u	6%	16µM*
Cc1cc(NCC2CCCCC2)nc2ccccc12	u	26µM*	7.3µM*	i	14%	9.2µM*
SMILES	HT1080-NT tox	MCF10A rereplic	HT1080 IDH1KD tx	KB-3-1 cytotox	SW480 rerep	KB-V1 cytotox
Cc1ccc(O)c(NC(=S)NC(=O)c2ccc(-c3ccc(Cl)cc3)o2)c1	u	6.5µM*	u	i	26%	i
COc1ccccc1C(=O)Nc1nc2ccccc2[nH]1	1.5µM*	-3%	1.3µM*	2.3µM*	5%	4.1µM*
Fc1ccc(Oc2cnc3ccccc3n2)cc1	1%	2%	7%	i	-3%	i
COCCCN1C(=O)C(CC(=O)NCCCCc2ccccc2)CC(C(=O)N2CCOCC2)=C1C (stereo not given)	4%	x	3%	i	x	i
CC1(C)C2CCC1(CS(=O)(=O)NCc1ccc(Cl)cc1Cl)C(=O)C2 (stereo not given)	-19%	u	-14%	u	-24%	10µM*
O=C(NCCCn1ccnc1)c1ccc(Br)cc1	-1%	1%	0%	i	-7%	i
O=C(/C=C/c1ccc(OC(F)(F)F)cc1)Nc1cccc([S+](=O)([O-])Nc2ccccc2F)c1	x	x	x	i	x	i
CC(NCC(=O)NCC(=O)Nc1ccc(F)cc1)c1cccc(C(F)(F)F)c1 (stereo not given)	2%	u	-1%	x	1%	x
COCCNC(=O)CSc1nc2cc(OC)c(OC)cc2c(=O)n1CCc1ccc(S(N)(=O)=O)cc1	12%	0%	23%	i	-12%	i
O=c1[nH]cnc2c1sc1nc(C(F)F)cc(-c3ccccc3)c12	-9%	0%	-5%	u	u	12µM*
Cc1sc(NC(=O)/C=C/c2ccc3c(c2)OCO3)nc1-c1ccccc1	-10%	u	u	1.3µM*	6%	2.9µM*
CNc1nc(Nc2ccc(Br)cc2)nc(N)c1[N+](=O)[O-]	u	u	u	0.73µM*	-66%	u
CNCCCOc1ccc(Cl)cc1C(C)(C)C	u	u	23µM*	u	u	u
CN(C)CCCN(C(=O)c1cccs1)c1nc(-c2ccccc2)cs1	u	u	u	i	u	9.2µM*
CC(C)n1c(=N)c(C(=O)NCCc2ccccc2)cc2c(=O)n3ccccc3nc21	-2%	13µM*	-7%	i	23µM*	u
O=C(O)[C@H](O)[C@@H](O)[C@H](O)[C@H](O)CO	x	3%	x	x	-1%	x
CCOc1ccc(C(=O)Nc2cnn(Cc3ccc(Cl)c(Cl)c3)c2)cc1	u	0.65µM*	u	u	3%	2.6µM*
O=C1[C@@H]2Cc3c([nH]c4ccccc34)C(c3cccc(Br)c3)N2C(=O)CN1C1CCN(Cc2ccccc2)CC1 (stereo not given in full)	u	u	23µM*	u	u	i
CCOC(=O)Cn1c(S(=O)(=O)Cc2ccc(Cl)cc2)nc(-c2ccccc2)c1-c1ccccc1	u	u	u	u	8%	7.3µM*
CC1CC1C(=O)OCC(=O)NC(=O)NC12CC3CC(CC(C3)C1)C2 (stereo not given)	1%	1%	-21%	i	-7%	i
O=C(COc1ccccc1)N(CCc1ccccc1)c1nc(-c2ccc(F)cc2)cs1	19%	28%	21%	i	11%	15µM*
O=C(Nc1ccccc1N1CCCC1)c1cccc(-c2cc3ccccc3oc2=O)c1	-19%	20%	-11%	i	u	3.7µM*
Cc1c(CCC(=O)NCCc2ccc(Cl)cc2)c(=O)oc2c(C)c(O)ccc12	x	x	x	i	x	i
O=C(CN1c2cccc3cccc(c23)S1(=O)=O)NCc1ccc(Cl)cc1	-9%	6%	-12%	i	-16%	i
